# Bioassay records deposited in PubChem BioAssay by The Scripps Research Institute Molecular Screening Center.
# GPR151 ag: activates the human receptor GPR151; Q8TDV0; PathHunter beta-arrestin GPR151 cells, luminescence; activation, % at 11.2 µM; 1% of 650,000 active; AID 1508602; in the data active means activation above about 4.9%;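 further: 0% = median of compound wells and 100% = cells with positive control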
# Target sequence (Q8TDV0 whole entry, looked up): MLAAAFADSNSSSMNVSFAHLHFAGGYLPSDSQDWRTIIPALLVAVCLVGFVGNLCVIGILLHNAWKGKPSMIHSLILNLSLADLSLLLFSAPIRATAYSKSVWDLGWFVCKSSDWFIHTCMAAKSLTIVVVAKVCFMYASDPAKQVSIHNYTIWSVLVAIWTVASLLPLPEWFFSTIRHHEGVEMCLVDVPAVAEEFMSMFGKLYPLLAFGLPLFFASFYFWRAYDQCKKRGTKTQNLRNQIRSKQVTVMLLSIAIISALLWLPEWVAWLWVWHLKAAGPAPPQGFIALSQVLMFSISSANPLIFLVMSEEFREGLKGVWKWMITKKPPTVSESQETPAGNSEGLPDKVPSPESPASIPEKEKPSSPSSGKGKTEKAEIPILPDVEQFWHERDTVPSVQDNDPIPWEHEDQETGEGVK
# TEAD-YAP inh: TEAD-YAP interaction inhibition | HEK-TIYL cells, TEAD-Gal4/YAP UAS-luciferase luminescence | inhibition, % at 9.12 µM | 1.4% of 640,000 active; in the data active means inhibition above about 32%;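 further: 0% = median of test compound wells and 100% = reference inhibitor wells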
# MITF inh: inhibitors of human MITF | AlphaScreen MITF homodimerization, bead proximity signal | O75030 | 0.91% of 650,000 active | AID 1259374 | inhibition, % at 2.6 µM; in the data active means inhibition above about 50%;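 further: 0% = vehicle wells with protein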
# FBW7 activator: human FBW7 E3 ligase activation, primary screen; Q969H0; AlphaScreen FBW7–phospho-cyclin E peptide binding, activator screen; normalized activity (activation), % at 26.1 µM; 0.13% of 650,000 active; in the data active means normalized activity above about 1.9%;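 further: purified mutant Fbw7 with reduced substrate affinity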
# The depositor's hits bear a star. The list is not random: actives were taken first. Their share in the collection is about 3.5%.
SMILES,GPR151 ag,TEAD-YAP inh,MITF inh,FBW7 activator
O=C(Cc1ccc2c(c1)OCO2)Nc1cc(Nc2ccccc2-c2nn[nH]n2)c(C(F)(F)F)cn1,-1,5,10,1
COc1ccc(NC(=O)c2cc(Cl)ccc2Cl)c(OC)c1,1,0,6,0
O=C(O)c1ccc(-c2cnc3ccc(NC4CCC(O)CC4)nn23)cc1 (stereo not given),0,0,-10,0
COc1cc(C2CC(=O)c3c([nH]c(C(=O)OCCSC)c3C)C2)cc(OC)c1OC (stereo not given),5,56*,7,0
CCCCNC(=O)c1cc(-c2cccc(O)c2)on1,0,36*,9,0
COc1cc(Br)cc(/C=N/NC(=O)c2ccccc2)c1O,-1,71*,9,0
CCOc1ccc(N=C(NN)c2ccc3ccccc3n2)cc1,2,94*,2,0
COc1cc(/C=C/C(=O)Nc2ccc(S(=O)(=O)N3CCCCC3c3cccnc3)cc2)cc(OC)c1OC (stereo not given),1,56*,14,0
O=C(c1ccccc1)N1CCN(C(=O)c2ccncc2)CC1,0,5,1,0
Cc1ccc(N2C(=O)C(Cl)=C(Nc3cccc(O)c3)C2=O)c(C)c1,-1,36*,32,1
CCc1ccc(C2=CC(c3cccc(OC)c3)n3ncnc3N2)cc1 (stereo not given),-2,30,14,0
C=CCc1cccc2cc(C(=O)Nc3cccc(O)c3)c(=O)oc12,-1,58*,19,0
Cc1ccc(N2C(=O)NC(=O)/C(=C\c3ccco3)C2=O)cc1C,1,4,5,0
Oc1ccc(Br)cc1/C=N/NC(=S)Nc1cccnc1,0,12,57*,-1
COc1ccccc1-c1nnc(SCC(=O)Nc2ccc(Br)cn2)o1,1,34*,4,0
O=C(CSc1n[nH]c(-c2ccncc2)n1)c1ccc(O)c(O)c1,5,-4,99*,0
C/C(=N\NC(=O)c1nnn(-c2nonc2N)c1-c1ccccc1)c1ccc(O)cc1O,2,43*,-2,0
Cc1ccc(C2=N/C(=C\c3ccccc3OCc3ccccc3)C(=O)O2)cc1,1,41*,-3,0
Cc1ccn2cc(-c3ccccc3Br)nc2c1,-6,33*,6,0
O=c1c(-c2ccc(Cl)cc2)c(N2CCN(c3ccccc3F)CC2)c1=O,1,42*,17,0
N#C/C(=C\c1ccc(O)c(O)c1)C(=O)Nc1ccccc1,-3,-7,-11,0
COc1ccc(O)c(/C=N/N=C2/NC(=O)C(C)S2)c1 (stereo not given),-8,68*,-7,0
Cc1cccc(NS(=O)(=O)c2cc3c(cc2C)N(C)CCO3)n1,1,-14,1,0
COc1cc(/C=N/NC(=O)c2ccccc2NC(=O)c2ccc([N+](=O)[O-])cc2)ccc1O,-2,72*,-10,0
CCOc1cccc2c1OC(c1ccccc1Cl)N1N=C(c3ccc(C)o3)CC21 (stereo not given),-1,-23,-5,0
SMILES,GPR151 ag,TEAD-YAP inh,MITF inh,FBW7 activator
COc1ccc(-c2nc(NCCN3CCOCC3)c3ncn(-c4ccsc4)c3n2)cc1,1,51*,8,0
N#Cc1ccccc1Cn1nc(-c2cccc3ncccc23)oc1=O,0,53*,14,0
Cc1ccc(-c2csc(Nc3cccc(O)c3)n2)cc1,-1,74*,-13,0
CCc1ccc(N2C(=O)NC(=O)/C(=C\c3cc(C)n(-c4cccnc4)c3C)C2=O)cc1,-2,5,-17,0
CCN1C(=O)N(CC)C(NNC(N)=S)C1NNC(N)=S (stereo not given),1,90*,-9,0
CCOC(=O)C(=O)N1CCN(C(=O)c2ccco2)CC1,-1,2,46,0
CCOC(=O)c1c(C)c(C(=O)Nc2cc(C)ccc2OC)c(C)n1CC,1,41*,3,0
COc1ccc(-c2cc(C(=O)NCc3ccccc3)no2)cc1,0,-7,2,0
O=C(N/N=C/c1cccc(Cl)c1)c1cccs1,-2,-53,12,0
Oc1ccc(-c2cnc3ccccc3n2)cc1,-10,52*,-6,0
c1c2c(cc3sc(N4CCCC4)nc13)OCO2,0,-15,12,1
CCN1CCN(c2ncnc3c2cnn3-c2ccc(Cl)cc2)CC1,0,-58,5,0
CCNc1nc2c(c(=O)n(C)c(=O)n2C)n1CCc1ccccc1,1,33*,3,0
COCCN(CCOC)S(=O)(=O)c1ccc(C(=O)Nc2nc(-c3ccc(C)cc3C)cs2)cc1,1,36*,-3,0
CCOC(=O)C1(CCCc2ccccc2)CCN(C(=O)CCn2cnnn2)CC1,1,1,7,0
O=C(O)CC(NS(=O)(=O)c1ccc([N+](=O)[O-])cc1)C(=O)O (stereo not given),-1,1,2,0
Oc1ccccc1CNCc1ccccn1,0,-5,76*,-1
Cc1cc(NC(=O)c2ccc(S(=O)(=O)NC3CC3)cc2)c2cc(F)cc(F)c2n1,-1,48*,-11,0
c1cnc(Nc2nc(Nc3ccc(N4CCOCC4)cc3)c3ncn(-c4ccsc4)c3n2)cn1,1,46*,-8,0
CCOc1cc(/C=N/NC(=O)c2cccnc2)cc(Br)c1O,-1,3,5,0
Cc1cccc(CN2CCN(C(=O)c3ccccc3F)CC2)c1,2,7,43,0
Cc1ccc2c(c1)cc(CN(Cc1cccs1)C(=O)c1cccs1)c1nnnn12,1,3,0,0
CC1=C(C(=O)OCC2CCCCC2)C(c2cccc(OCc3ccccc3)c2)NC(=O)N1 (stereo not given),1,-11,8,0
Cc1ccc(NC(=O)CCC(=O)OC2CCC(C(C)(C)C)CC2)cc1 (stereo not given),0,5,-13,0
O=C(Nc1ccc2[nH]ncc2c1)c1ccc(OC2CCN(Cc3ccccc3)CC2)nc1,1,44*,21,0
SMILES,GPR151 ag,TEAD-YAP inh,MITF inh,FBW7 activator
CC(=O)CC(=O)NCc1ccc(Cl)cc1,0,8,-12,1
OCCNc1nc(Nc2ccncn2)nc2c1ncn2Cc1ccc(C(F)(F)F)cc1,-1,-12,17,3.1*
CCOc1ccc(CN2CCN(C(=O)c3c(OC)cccc3OC)CC2)cc1,-1,25,33,0
CC(=O)c1cccc(N(CC(=O)N2CCN(C)CC2)S(C)(=O)=O)c1,0,5,-8,0
O=C1CN(C(=O)CC2(c3ccccc3F)CC(=O)N(C3CCCCC3)C2=O)CCN1 (stereo not given),1,2,6,0
N#Cc1cccc(S(=O)(=O)N2CCC(Oc3cccc(-c4ccco4)c3)CC2)c1,-1,0,-2,0
COc1cc(OC)c(OC)cc1CN1CCN(c2ccccc2OC)CC1,0,6,38,0
